A short description of the assay: small molecules boosting NK-mediated OVCAR3 lysis – imaging, primary NK cells, calcein-AM imaging, primary screen (AID 1508625).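 For z-score: more negative robust z means stronger NK killing of tumor cells.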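 Note: compound given to NK cells 16 h before adding targets at 1.5 to 1 ratio.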 The conditions noted are these: OVCAR3 lysis by primary NK cells, at 5 µM; z-score: measured here: robust Z-score, single-point normalisation.

SMILES strings stand for the structures.

With `COc1ccccc1N1CCN(C(=O)c2cnn3c(C(F)(F)F)cc(-c4ccc(C)cc4)nc23)CC1`, the corrected activity, negative = more killing is -4.5% and the z-score was -1.43.

Consider `Cc1ccc(C=Cc2nc3ccccc3[nH]2)cc1`, for which the corrected activity, negative = more killing was 2.68% and the z-score is 0.723.

With `O=C(Nc1ccccc1C(=O)Nc1ccc(Br)cn1)c1ccccc1`, the corrected activity, negative = more killing was -6.2% and the z-score was -2.34.

As for `O=C1c2ccccc2C(=O)N1C1C(=O)N(c2cccc(C(F)(F)F)c2)C1c1ccc(F)cc1` (stereo unspecified), the corrected activity, negative = more killing is -1.28% and the z-score is -0.397.

Take `Cc1occc1C(=O)N1N=C(C2CC2)CC1(O)C(F)(F)F` (stereo unspecified): the corrected activity, negative = more killing was -2.75% and the z-score was -1.13.

`COc1cccc(C=Nn2c(C)nnc2C)c1OC`: the corrected activity, negative = more killing is -2.16% and the z-score is -0.942.

`COc1ccccc1CNc1nc(-c2ccc(Br)cc2)nc2ccccc12`: the corrected activity, negative = more killing was -2.39% and the z-score is -1.28.

For `CCOC(=O)c1c(NC(=O)c2ccc(C(=O)c3ccccc3)cc2)sc2c1CCCC2`, the corrected activity, negative = more killing is -3.96% and the z-score was -0.836.

For `O=C(COc1ccccc1)NCCSc1nc2ccccc2s1`, the corrected activity, negative = more killing is -4.8% and the z-score was -1.81.

As for `COC(=O)c1ccc(COC(=O)c2cc3ccccc3oc2=O)cc1`, the corrected activity, negative = more killing is -2.06% and the z-score is -1.15.

Regarding `COc1ccc(C2NC(=O)c3c(sc4c3CCCC4)N2)cc1OC` (stereo unspecified), the corrected activity, negative = more killing was -2.78% and the z-score is -1.1.

With `Cc1cc(C)cc(NC(=O)c2cc(S(=O)(=O)NC3CCCCC3)ccc2F)c1`, the corrected activity, negative = more killing was -5.25% and the z-score is -1.42.

Consider `O=C(NCc1ccccn1)c1sc2cc([N+](=O)[O-])ccc2c1Cl`, for which the corrected activity, negative = more killing is -2.44% and the z-score is -0.775.

Consider `COc1ccc(C(O)=C2C(=O)C(=O)N(c3ccccn3)C2c2ccc(C(C)C)cc2)cc1` (stereo unspecified), for which the corrected activity, negative = more killing is -1.15% and the z-score is -0.498.

For the compound `Cc1ccc2c(c1)NCC(C(=O)O)O2` (stereo unspecified), the corrected activity, negative = more killing was -4.87% and the z-score is -1.31.

Turning to `Cc1ccc(C(=O)Nc2cccc(C(=O)N3CCOCC3)c2)cc1Cl`, the corrected activity, negative = more killing was -0.0326% and the z-score was -0.0182.

Take `CC(=O)c1cccc(NC(=O)C2CCN(C(=O)c3ccc(F)cc3)CC2)c1`: the corrected activity, negative = more killing was -3.29% and the z-score is -1.22.

As for `CC1(C)NN=C(N)SC1=O`, the corrected activity, negative = more killing was -0.451% and the z-score was -0.14.

Turning to `O=C(CNc1ccc(Br)cc1)c1ccccc1`, the corrected activity, negative = more killing was -3.77% and the z-score was -1.4.

As to `Cc1ccc(OCCNC(=O)C2CCCCC2)cc1`, the corrected activity, negative = more killing is -4.66% and the z-score is -2.59.

With `Cc1onc(-c2ccccc2)c1C(=O)Nc1cccc(Br)c1`, the corrected activity, negative = more killing is -5.57% and the z-score was -1.98.

For `c1ccc(CN2CCN(Cc3ccc4ccccc4c3)CC2)nc1`, the corrected activity, negative = more killing is -2.43% and the z-score was -1.08.

For the compound `Cc1ccc(C2C(=C(O)c3ccc(Cl)cc3)C(=O)C(=O)N2CCCn2ccnc2)cc1` (stereo unspecified), the corrected activity, negative = more killing is -3.13% and the z-score is -1.2.

Consider `Cc1ccc(N2C(=O)CC(NCCc3ccc(F)cc3)C2=O)cc1` (stereo unspecified), for which the corrected activity, negative = more killing is -3.27% and the z-score was -1.25.

For the compound `CC(=O)CSc1nc(-c2cccs2)cc(C(F)(F)F)c1C#N`, the corrected activity, negative = more killing is -1.56% and the z-score is -0.485.

In the case of `CCCNS(=O)(=O)c1ccc(F)c(C(=O)Nc2cc(C)ccc2OC)c1`, the corrected activity, negative = more killing was -6% and the z-score is -1.62.

For `Cn1c(=O)c2c(nc(Oc3ccc(Cl)cc3)n2Cc2ccccc2Br)n(C)c1=O`, the corrected activity, negative = more killing is -3.02% and the z-score was -0.9.

As to `CCOC(=O)C1=C(C)Nc2sc(C(=O)c3ccc(C)cc3)c(N)c2C1c1ccc(C(=O)OC)cc1` (stereo unspecified), the corrected activity, negative = more killing was -4.02% and the z-score is -1.2.

On to `COc1cccc(CCNc2ccc(N3C(=O)C4CCC(C)CC4C3=O)cc2[N+](=O)[O-])c1` (stereo unspecified), for which the corrected activity, negative = more killing is -3.2% and the z-score was -1.17.

For `Cc1ccccc1N1C(=O)c2ccc(C(=O)Nc3cccc([N+](=O)[O-])c3)cc2C1=O`, the corrected activity, negative = more killing is -3.72% and the z-score was -1.15.

`O=C(NN=Cc1ccncc1)c1n[nH]c2c1CCC2`: the corrected activity, negative = more killing is -1.79% and the z-score is -0.783.

As to `Cc1cc2oc(=O)c3c(c2c2occ(-c4ccc(Br)cc4)c12)CCC3`, the corrected activity, negative = more killing is -4.94% and the z-score is -1.48.

In the case of `Cc1ccccc1C(=O)N1N=C(c2ccc(F)cc2)CC1(O)C(F)(F)F` (stereo unspecified), the corrected activity, negative = more killing was -4.55% and the z-score was -2.44.

On to `Cn1c2ccccc2n2c(SCC(=O)O)nnc12`, for which the corrected activity, negative = more killing is -4.88% and the z-score was -2.01.

With `Cc1sc(NC(=O)C2c3ccccc3Oc3ccccc32)c(C(N)=O)c1C`, the corrected activity, negative = more killing was -5.26% and the z-score is -2.16.

`O=[N+]([O-])c1ccc(OCc2ccc(Br)cc2)cc1`: the corrected activity, negative = more killing is -1.79% and the z-score was -0.994.

Regarding `O=C(c1ccc(COCC(F)(F)F)o1)N1CCCCCC1`, the corrected activity, negative = more killing was -2.9% and the z-score was -1.19.

On to `O=C(Oc1ccccc1C(=S)N1CCOCC1)c1ccc(Br)cc1`, for which the corrected activity, negative = more killing was -4.68% and the z-score was -1.45.

Regarding `Cc1ccccc1C(=O)Nc1ccc(C(=O)O)cc1NC(=O)c1ccccc1C`, the corrected activity, negative = more killing is -0.368% and the z-score was -0.197.

Turning to `Cc1c(C(=O)Nc2cccc([N+](=O)[O-])c2)sc2ncn(CC(=O)N3CCOCC3)c(=O)c12`, the corrected activity, negative = more killing was -2.14% and the z-score is -0.779.

On to `Cc1sc2ncn(CC(=O)Nc3ccc(Oc4ccccc4)cc3)c(=O)c2c1S(=O)(=O)N1CCN(C)CC1`, for which the corrected activity, negative = more killing was -6.04% and the z-score was -1.5.

Take `O=C1C2C3C=CC(C3)C2C(=O)N1CCCO` (stereo unspecified): the corrected activity, negative = more killing was -1% and the z-score was -0.311.

As to `Cc1cccc(C)c1OCCNC(=O)c1cc2ccccc2o1`, the corrected activity, negative = more killing is -1.04% and the z-score was -0.579.

As to `COCc1cccc(NS(=O)(=O)Cc2ccccc2)c1`, the corrected activity, negative = more killing is 0.328% and the z-score was 0.183.

Turning to `COc1ccc(CNCC2OCCc3ccccc32)cc1OC` (stereo unspecified), the corrected activity, negative = more killing was -5.1% and the z-score is -1.95.

On to `O=[N+]([O-])c1ccc(C=Nn2c(CO)nc3ccccc32)cc1`, for which the corrected activity, negative = more killing was -5.03% and the z-score is -1.6.

As for `O=C(c1ccc([N+](=O)[O-])cc1)N1N=C(C2CC2)CC1(O)C(F)F` (stereo unspecified), the corrected activity, negative = more killing is -2.43% and the z-score is -1.

`CCN(C(=O)c1c(-c2ccccc2)noc1C)C1CCCCC1`: the corrected activity, negative = more killing was -2.37% and the z-score was -0.905.

The values are drawn from PubChem BioAssay AID1508625 (Wald Lab, School of Medicine, Case Western Reserve …, 2021).
